{
  "source": "PubChem BioAssay AID493131",
  "about": "(Broad Institute, 2011)",
  "note": "About 3,300 (0.97%) of roughly 340,000 compounds were called active. The list comes from a sample in which actives are over-represented; it also holds similar structures and randomly drawn compounds. A number with no mark means an inactive call.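 The calls were made as follows: active = mean activation above about 17%, with every replicate also reaching it (limit read from the data, passing the limit was not always enough); inconclusive = only one of the two conditions met; inactive = the rest.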",
  "data": [
    {"target": "Protein FosB (Mus musculus) (UniProt P13346)", "sequence (P13346 whole entry, looked up)": "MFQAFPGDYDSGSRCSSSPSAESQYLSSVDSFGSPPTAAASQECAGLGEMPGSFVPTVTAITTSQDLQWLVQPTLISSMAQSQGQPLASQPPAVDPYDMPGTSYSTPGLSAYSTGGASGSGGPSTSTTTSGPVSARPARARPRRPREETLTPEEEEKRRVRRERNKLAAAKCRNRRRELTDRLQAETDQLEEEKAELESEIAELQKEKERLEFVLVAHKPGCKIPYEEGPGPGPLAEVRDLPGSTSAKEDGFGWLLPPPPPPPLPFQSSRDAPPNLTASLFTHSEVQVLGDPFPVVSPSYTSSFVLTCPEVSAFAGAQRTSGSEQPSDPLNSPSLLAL", "assay": "enhancers of mouse delta FosB DNA binding – biochemical, fluorescence polarization, TAMRA-CDK5 oligo, single point, primary screen (AID 493131);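 also: fluorescence polarization rise as delta FosB binds a TAMRA Cdk5 AP-1 oligo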", "conditions": "purified delta FosB, at 25 µM, stronger effect = higher value, percent of positive-control signal above neutral wells", "values": [
      {"smiles": "Cc1ccc(NC(=O)CCC(=O)N2CCC(c3ccccc3)=N2)cc1S(=O)(=O)N1CCCCC1", "activation": "10.2%"},
      {"smiles": "COc1ccc(/C=C/C(=O)OCC(=O)N2CCN(S(=O)(=O)c3ccc(C)cc3C)CC2)cc1OC", "activation": "19.8% (active)"},
      {"smiles": "CN(CC(=O)Nc1ccc(Cl)cc1)C(=O)CNC(=O)c1ccc2ccccc2c1", "activation": "38.6% (active)"},
      {"smiles": "CCCc1nc2c([nH]1)C(c1cccnc1)C(C#N)=C(N)O2", "note": "(configuration not stated)", "activation": "-0.0522%"},
      {"smiles": "O=C(Cc1cccs1)N/N=C/c1ccc(OCc2ccccc2)cc1", "activation": "-8.99%"},
      {"smiles": "COc1ccc(C(=O)C2CCCN(S(=O)(=O)c3cccc(C)c3)C2)c(C)c1", "note": "(configuration not stated)", "activation": "-8.61%"},
      {"smiles": "Cc1c(C(=O)NCCN2CCOCC2)sc2nc(-c3ccc(F)cc3)cn12", "activation": "-10.6%"},
      {"smiles": "Cc1cc(NC(=O)Nc2c[nH]c(=O)[nH]c2=O)ccc1Br", "activation": "27% (active)"},
      {"smiles": "COC(=O)c1scc(C)c1NC(=O)CSc1ccc(Cl)cc1", "activation": "35% (active)"},
      {"smiles": "COc1ccc2c(c1)c(=O)c(C(=O)c1ccc(Cl)cc1)cn2CC(=O)Nc1ccc(F)cc1", "activation": "101% (active)"},
      {"smiles": "CN(C)NC(=O)C(NC(=O)c1ccc(N)cc1)C12CC3CC(CC(C3)C1)C2", "note": "(configuration not stated)", "activation": "-3.81%"},
      {"smiles": "COc1ccc(-n2cnc3cc(NCc4ccco4)ccc32)cc1", "activation": "-0.508%"},
      {"smiles": "CC(OC(=O)c1cc2ccccc2o1)C(=O)Nc1ccc(N2CCOCC2)cc1", "note": "(configuration not stated)", "activation": "-0.675%"},
      {"smiles": "O=C(CN1C(=O)c2cccc3cccc(c23)C1=O)N1CCCCC1", "activation": "2.41%"},
      {"smiles": "COc1ccc2sc(-c3ccc(N(C)C)cc3)c(C#CCO)c2c1", "activation": "-9.84%"},
      {"smiles": "CC(=O)c1cccc(NC(=O)c2cc(C)nn2-c2ccccc2)c1", "activation": "-9.9%"},
      {"smiles": "COc1ccc2nc(C)cc(Nc3cccc(C(=O)O)c3)c2c1", "activation": "-0.297%"},
      {"smiles": "Cc1nnc(NC(=O)C(c2ccccc2)c2ccccc2)s1", "activation": "-0.437%"},
      {"smiles": "COC(=O)CC1=NN(c2nc(C)cc(C)n2)C(=O)C1", "activation": "0.664%"},
      {"smiles": "COc1ccc(C2C(C(=O)Nc3ccccc3OC)=C(C)Nc3nnnn32)c(OC)c1", "note": "(configuration not stated)", "activation": "-2.93%"},
      {"smiles": "O=c1[nH]snc1-c1c(Cl)cccc1Cl", "activation": "-3.4%"},
      {"smiles": "Cc1cccc(C(=O)Nc2ccccc2-c2nnn(CC(=O)Nc3ccc4c(c3)OCCO4)n2)c1", "activation": "20.1% (active)"},
      {"smiles": "CCOc1ccc(NC(=O)c2ccc(CSc3nnnn3C)cc2)cc1", "activation": "-3.33%"},
      {"smiles": "COC(=O)c1ccc(C(=O)Nc2cc(Cl)ccc2Cl)cc1NC(=O)c1ccccc1C", "activation": "-4.76%"},
      {"smiles": "O=C(CNS(=O)(=O)c1ccc(Br)s1)NCc1ccc2c(c1)OCO2", "activation": "-7.24%"},
      {"smiles": "O=C(Nc1nnc(Cc2ccccc2)s1)c1cnccn1", "activation": "-3.57%"},
      {"smiles": "O=C(CCN1CCc2ccccc2C(O)(c2ccccc2)C1)c1ccc2c(c1)OCCO2", "note": "(configuration not stated)", "activation": "1.68%"},
      {"smiles": "COc1ccc(-c2cc3ncccc3cn2)cc1", "activation": "-21.2%"},
      {"smiles": "C=CCNC(=O)/C=C/c1ccc(C(C)C)cc1", "activation": "-5.28%"},
      {"smiles": "O=C(Nc1cc(-c2nc3ncccc3o2)ccc1Cl)c1ccco1", "activation": "-46.8%"},
      {"smiles": "O=C(COc1ccc(/C=N/NC(=O)c2ccc(O)cc2)cc1)Nc1ccc([N+](=O)[O-])cc1", "activation": "-4.3%"},
      {"smiles": "Cc1cc(C)c(C#N)c(SCC(=O)Nc2ccccc2)n1", "activation": "3.54%"},
      {"smiles": "Cc1nnc(NC(=O)Nc2ccc(Cl)c(Cl)c2)s1", "activation": "28.8% (active)"},
      {"smiles": "CCCCCCCCCCOC(=O)Cn1c(COc2cccc(OC)c2)[n+](C)c2ccccc21", "activation": "28.7% (active)"},
      {"smiles": "Cc1nc(/N=C(\\N)NC(=O)NC2CCCCC2)nc2ccccc12", "activation": "3.68%"},
      {"smiles": "CCC(=O)Nc1ccc2nc(C)n(Cc3ccccc3Cl)c(=O)c2c1", "activation": "-9.12%"},
      {"smiles": "Cc1ccc(NC(=O)COC(=O)CCc2nc3ccccc3n2-c2ccccc2)c(C)c1", "activation": "-3.49%"},
      {"smiles": "O=C(N/C(=C\\c1ccc([N+](=O)[O-])cc1)C(=O)N1CCCCC1)c1ccco1", "activation": "-1.72%"},
      {"smiles": "CS(=O)(=O)c1ccc(-c2nnn(CC(=O)Nc3ccc4c(c3)OCCO4)n2)cc1", "activation": "37.1% (active)"},
      {"smiles": "Nc1ccc(C(=O)OCC(=O)NC2CCS(=O)(=O)C2)cc1[N+](=O)[O-]", "note": "(configuration not stated)", "activation": "-1.21%"},
      {"smiles": "CCCCOc1ccc(CON(C(C)=O)C(C)=O)cc1Cl", "activation": "-3.14%"},
      {"smiles": "COc1cc(C2C(C(=O)Nc3ccc(F)cc3)=C(C)Nc3nc(CCCO)nn32)cc(OC)c1OC", "note": "(configuration not stated)", "activation": "-9.9%"},
      {"smiles": "COC(=O)c1ccc2c(c1)S(=O)(=O)NC(=NCCCN1CCOCC1)S2", "activation": "0.881%"},
      {"smiles": "Cc1ccc(-c2nc(CS(=O)CC(=O)N3CCN(c4ncccn4)CC3)c(C)o2)cc1", "note": "(configuration not stated)", "activation": "-11.3%"},
      {"smiles": "CN1CCN(CCCNC(=O)c2cc3c(=O)oc4ccccc4c3s2)CC1", "activation": "-39.5%"},
      {"smiles": "CCCCC(c1nnnn1CS(=O)(=O)c1ccc(C)cc1)N1CCC(C(N)=O)CC1", "note": "(configuration not stated)", "activation": "-1.34%"},
      {"smiles": "CN(CCNC(=O)c1cc2c(-c3ccccc3F)nn(C)c2s1)C1CCCCC1", "activation": "-29%"},
      {"smiles": "CC12CN(Cc3ccccc3)CC(C)(CN(Cc3ccccc3)C1)C2=NO", "activation": "-1.53%"},
      {"smiles": "NC(=NC(=O)c1ccccc1)C1=C(O)CCC1=O", "activation": "-12.8%"},
      {"smiles": "Cc1nn(C)cc1S(=O)(=O)N1CCN(c2ccc(F)cc2)CC1", "activation": "-3.96%"},
      {"smiles": "COc1ccc(Cn2c(=O)cc(C)[nH]c2=S)cc1", "activation": "-1.58%"},
      {"smiles": "O=C(COc1ccccc1Cl)Nc1ccccc1C(=O)NC1CC1", "activation": "-11.8%"},
      {"smiles": "Nc1ccn(CC(=O)N2CCN(c3ccccn3)CC2)c(=O)n1", "activation": "-4.48%"},
      {"smiles": "O=C(Nc1ccc(N2CCN(C(=O)c3cccs3)CC2)cc1)c1cccnc1Cl", "activation": "-0.363%"},
      {"smiles": "COc1ccc(CCNC(=O)c2nnc(CS(=O)(=O)c3ccccc3)o2)cc1OC", "activation": "-8.02%"},
      {"smiles": "COc1ccccc1OCC(O)CN1CCOCC1", "note": "(configuration not stated)", "activation": "-1.24%"},
      {"smiles": "NC(=O)c1cc(S(=O)(=O)N2CCCC2)ccc1OCc1ccc(F)cc1", "activation": "-1.72%"},
      {"smiles": "O=C(NCCCn1ccnc1)C1CCCN(S(=O)(=O)c2cc(Cl)ccc2Cl)C1", "note": "(configuration not stated)", "activation": "-4.73%"},
      {"smiles": "COc1ccc(/C=C/C(=O)Nc2c(C)nn(C)c2C)cc1COc1ccc(Br)cc1", "activation": "21.7% (active)"},
      {"smiles": "CCn1c(/C=C/Nc2ccccc2)[n+](CC)c2ccc(C(=O)OCC(F)(F)F)cc21", "activation": "-11.5%"},
      {"smiles": "O=C(COc1coc(CN2CCN(c3ccccc3F)CC2)cc1=O)N1CCc2ccccc21", "activation": "21.9% (active)"},
      {"smiles": "COc1cc(OC)cc(C(=O)N[C@H](C(=O)NNC(=O)c2ccc(Br)cc2)C(C)C)c1", "activation": "23.4% (active)"},
      {"smiles": "CCN(CC)C(=O)C(=O)c1cn(CC(=O)NCc2ccc3c(c2)OCO3)c2ccccc12", "activation": "-0.7%"},
      {"smiles": "COc1ccc(-c2cc(=O)oc3cc(OC(C)C(=O)NCC4CCC(C(=O)O)CC4)ccc23)cc1", "note": "(configuration not stated)", "activation": "2.8%"},
      {"smiles": "CCN1C(=NCCc2cccnc2)N[C@@H](c2ccccc2)C(C(=O)OC)=C1C", "activation": "-0.917%"},
      {"smiles": "O=C(Nc1ccc(S(=O)(=O)N2CCOCC2)cc1)C1CCN(S(=O)(=O)c2ccc(Cl)cc2)CC1", "activation": "-7.05%"},
      {"smiles": "OCCNc1nc(Nc2ccc(Cl)c(Cl)c2)nc2ccccc12", "activation": "47% (active)"},
      {"smiles": "Cn1nc(C(C)(C)C)c(NC(=O)c2sccc2Cl)c1C(C)(C)C", "activation": "-8.28%"},
      {"smiles": "O=C(NCc1ccco1)c1ccc(Cn2c(=O)c3sccc3n(Cc3ccc(F)cc3)c2=O)cc1", "activation": "-6.02%"},
      {"smiles": "CCN(CC(=O)Nc1c(F)cccc1F)C(=O)Cc1cccs1", "activation": "3.46%"},
      {"smiles": "O=C(COC(=O)CNS(=O)(=O)c1ccc(F)c(F)c1F)NC1CCCC1", "activation": "0.263%"},
      {"smiles": "COc1cc(C(=S)NCc2ccccc2)cc(Br)c1O", "activation": "-3.42%"},
      {"smiles": "N#Cc1c(/N=C/N2CCCC2)oc(-c2ccccc2)c1-c1ccccc1", "activation": "-4.67%"},
      {"smiles": "COC(=O)C(C(=O)Nc1cccc(Cl)c1C)C1CCCC1", "note": "(configuration not stated)", "activation": "0.709%"},
      {"smiles": "O=C(NNC(=O)c1ccc2ccccc2c1)c1ccc(Cl)cc1", "activation": "4.76%"},
      {"smiles": "CNc1nc(Nc2ccc(C)c(Cl)c2)nc(N)c1[N+](=O)[O-]", "activation": "60.7% (active)"},
      {"smiles": "CCOC(=O)C1=C(C)N(C[C@@H]2CC[C@@H](Cc3ccc(-c4ccccc4)cc3)O2)C(=O)NC1c1ccc([N+](=O)[O-])cc1", "note": "(some centres not stated)", "activation": "-9.34%"},
      {"smiles": "Cc1n[nH]c(=O)c2c1nnn2Cc1ccc(F)cc1", "activation": "0.186%"},
      {"smiles": "COc1ccc(C)cc1NC(=O)CN(C)S(=O)(=O)c1ccc2c(c1)n(C)c(=O)c(=O)n2C", "activation": "-14%"},
      {"smiles": "O=C(c1ccc(F)cc1)c1cn(Cc2ccc(F)cc2)c2cc3c(cc2c1=O)OCCO3", "activation": "-2.37%"},
      {"smiles": "O=C(Nc1nc(-c2ccc(-c3ccccc3)cc2)cs1)c1cnccn1", "activation": "21.9% (active)"},
      {"smiles": "C[C@@H]1O[C@@H](OC[C@H]2O[C@@H](Oc3c(-c4ccc(O)cc4)oc4cc(O)cc(O)c4c3=O)[C@H](O)[C@@H](O)[C@@H]2O)[C@H](O)[C@H](O)[C@H]1O", "activation": "-1.58%"},
      {"smiles": "COc1cccc(NC(=O)CN(C)C(=O)Cc2ccc(Cl)cc2Cl)c1", "activation": "-4.55%"},
      {"smiles": "COc1ccc(-c2cc3n(n2)CCc2nc4ccccc4n2-3)cc1", "activation": "18.1% (active)"},
      {"smiles": "CCCCNC(=O)C(C)N(CCN(C)C)C(=O)CCCCCN1C(=O)NC(c2ccc(Cl)cc2)C(C(=O)OCc2ccccc2)=C1C", "note": "(configuration not stated)", "activation": "18.2% (active)"},
      {"smiles": "COc1cccc(CNC(=O)c2n[nH]c3ccccc23)c1", "activation": "-2.62%"},
      {"smiles": "COc1ccc(S(=O)(=O)N(CC(=O)N/N=C/c2ccc(C(=O)O)cc2)Cc2ccccc2)cc1OC", "activation": "-11.9%"}
    ]}
  ]
}
